According to the supplement of paper PMC10849652:
The full data set covers some 8,800 targets. This sample favours those with a hit. About 0.5% of all pairs of compound and target were hits. Values without a mark were called inactive.

Assays:
Test in all cases: log2 fold change, soluble protein after heating vs DMSO (PISA); higher = thermal stabilisation; K562 lysate, 10 uM; active = over 0.2 and 3.5 SD of the protein, either way, in both replicates (recomputed)
[1] = compound: NCC(=O)Nc1ccc(-n2nc(C(F)(F)F)cc2-c2ccc3c(ccc4ccccc43)c2)cc1
In short: (§1)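 Log-two fold change in thermal stability relative to solvent controls is reported from duplicates. For each sample, crude K562 extract from dounce-homogenised pellets in PBS pH 7.4 with 1 mM MgCl2, at 1 mg/mL protein, was treated with 10 μM compound for 30 min. Aliquots heated for 3 min across 48°C-58°C were pooled, brought to 0.5% NP-40 at 4°C and cleared at 21,000xg for 90 min. The supernatant was quantified by TMTpro 16plex LC-MS/MS with channel sums equalised.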

[2] = compound: O=C(CCCCCCC(=O)Nc1ccccc1)NO [vorinostat]
In short: as §1

[3] = compound: O=C(O)c1ccc2c(c1)nc(Nc1cccc(Cl)c1)c1ccncc12 [silmitasertib]
In short: as §1

[4] = compound: O=C1NC(=O)C(c2cnc3ccccn23)=C1c1cn2c3c(cc(F)cc13)CN(C(=O)N1CCCCC1)CC2
In short: as §1

[5] = compound: c1cn2cc(-c3ccc4cn[nH]c4c3)nc(Nc3ccc(N4CCOCC4)cc3)c2n1 [entospletinib]
In short: as §1

Chain of UniProt Q9H0U4 (Q9H0U4 whole entry, looked up): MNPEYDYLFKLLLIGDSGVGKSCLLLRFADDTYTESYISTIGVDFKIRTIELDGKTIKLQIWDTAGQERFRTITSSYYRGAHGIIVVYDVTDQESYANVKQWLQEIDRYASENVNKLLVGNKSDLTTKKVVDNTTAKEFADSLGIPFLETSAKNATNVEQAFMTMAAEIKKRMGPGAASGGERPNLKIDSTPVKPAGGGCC
Chain of UniProt Q16576 (Q16576 whole entry, looked up): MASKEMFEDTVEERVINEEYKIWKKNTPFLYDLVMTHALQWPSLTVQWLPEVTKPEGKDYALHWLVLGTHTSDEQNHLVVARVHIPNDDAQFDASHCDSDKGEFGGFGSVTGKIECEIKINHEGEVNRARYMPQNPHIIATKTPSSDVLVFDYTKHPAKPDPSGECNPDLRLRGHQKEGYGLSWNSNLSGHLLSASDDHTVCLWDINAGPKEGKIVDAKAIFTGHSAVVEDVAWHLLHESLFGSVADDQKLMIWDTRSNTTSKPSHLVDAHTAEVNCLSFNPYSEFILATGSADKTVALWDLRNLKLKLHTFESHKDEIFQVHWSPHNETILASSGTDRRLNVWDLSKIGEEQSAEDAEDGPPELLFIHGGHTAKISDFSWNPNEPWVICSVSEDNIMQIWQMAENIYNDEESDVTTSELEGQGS
Chain of UniProt P61224 (P61224 whole entry, looked up): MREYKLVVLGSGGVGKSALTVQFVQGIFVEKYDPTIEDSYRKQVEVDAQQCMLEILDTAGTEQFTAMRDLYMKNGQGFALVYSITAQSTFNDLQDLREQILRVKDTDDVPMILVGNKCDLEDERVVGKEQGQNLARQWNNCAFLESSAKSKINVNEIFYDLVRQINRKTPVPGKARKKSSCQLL
Chain of UniProt Q15418 (Q15418 whole entry, looked up): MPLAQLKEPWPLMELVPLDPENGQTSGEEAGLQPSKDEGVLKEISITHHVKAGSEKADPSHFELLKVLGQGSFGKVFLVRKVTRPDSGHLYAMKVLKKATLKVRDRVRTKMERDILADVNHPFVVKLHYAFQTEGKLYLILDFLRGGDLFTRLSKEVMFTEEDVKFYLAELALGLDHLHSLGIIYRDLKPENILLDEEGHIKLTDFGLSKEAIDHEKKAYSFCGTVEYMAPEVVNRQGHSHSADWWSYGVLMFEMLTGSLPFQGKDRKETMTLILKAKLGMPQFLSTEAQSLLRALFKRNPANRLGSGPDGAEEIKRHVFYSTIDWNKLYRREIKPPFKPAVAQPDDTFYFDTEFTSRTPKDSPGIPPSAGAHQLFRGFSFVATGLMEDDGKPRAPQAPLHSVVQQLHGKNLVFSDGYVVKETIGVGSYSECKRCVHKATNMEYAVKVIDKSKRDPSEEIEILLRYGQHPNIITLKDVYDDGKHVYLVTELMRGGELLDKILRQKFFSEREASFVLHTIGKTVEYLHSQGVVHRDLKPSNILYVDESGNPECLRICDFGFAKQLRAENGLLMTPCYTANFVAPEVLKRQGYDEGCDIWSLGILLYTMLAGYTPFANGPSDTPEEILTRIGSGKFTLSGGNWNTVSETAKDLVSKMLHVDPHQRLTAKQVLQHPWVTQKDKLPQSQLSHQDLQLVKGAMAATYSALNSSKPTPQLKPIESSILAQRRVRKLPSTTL
Chain of UniProt Q9HBH5 (Q9HBH5 whole entry, looked up): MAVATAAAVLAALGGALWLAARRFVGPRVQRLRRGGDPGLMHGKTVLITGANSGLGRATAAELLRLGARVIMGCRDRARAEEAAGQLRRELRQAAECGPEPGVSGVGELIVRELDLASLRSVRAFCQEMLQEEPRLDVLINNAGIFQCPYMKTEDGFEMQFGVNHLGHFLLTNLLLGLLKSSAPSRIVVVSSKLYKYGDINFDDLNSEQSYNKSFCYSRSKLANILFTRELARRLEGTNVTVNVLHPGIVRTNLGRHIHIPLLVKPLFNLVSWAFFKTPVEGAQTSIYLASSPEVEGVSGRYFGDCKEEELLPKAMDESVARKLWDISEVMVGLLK
Chain of UniProt Q9UPW6 (Q9UPW6 whole entry, looked up): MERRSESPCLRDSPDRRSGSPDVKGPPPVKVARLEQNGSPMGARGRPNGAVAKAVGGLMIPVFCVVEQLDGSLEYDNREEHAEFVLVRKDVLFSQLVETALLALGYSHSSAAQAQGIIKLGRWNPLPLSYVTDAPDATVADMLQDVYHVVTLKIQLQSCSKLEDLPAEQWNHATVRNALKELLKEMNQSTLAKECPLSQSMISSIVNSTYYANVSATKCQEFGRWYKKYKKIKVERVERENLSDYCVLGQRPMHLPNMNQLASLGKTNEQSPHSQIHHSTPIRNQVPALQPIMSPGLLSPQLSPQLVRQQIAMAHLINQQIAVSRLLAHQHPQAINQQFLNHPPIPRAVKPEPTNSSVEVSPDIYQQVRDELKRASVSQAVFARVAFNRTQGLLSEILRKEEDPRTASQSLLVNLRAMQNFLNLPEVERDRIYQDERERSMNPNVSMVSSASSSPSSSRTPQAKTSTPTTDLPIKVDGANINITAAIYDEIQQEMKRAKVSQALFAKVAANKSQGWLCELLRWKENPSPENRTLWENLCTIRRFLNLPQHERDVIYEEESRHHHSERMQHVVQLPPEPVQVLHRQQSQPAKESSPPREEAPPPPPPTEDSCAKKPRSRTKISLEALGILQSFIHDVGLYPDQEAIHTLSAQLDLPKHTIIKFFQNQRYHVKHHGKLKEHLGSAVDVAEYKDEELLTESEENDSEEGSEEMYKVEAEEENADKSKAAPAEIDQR
Chain of UniProt Q86U06 (Q86U06 whole entry, looked up): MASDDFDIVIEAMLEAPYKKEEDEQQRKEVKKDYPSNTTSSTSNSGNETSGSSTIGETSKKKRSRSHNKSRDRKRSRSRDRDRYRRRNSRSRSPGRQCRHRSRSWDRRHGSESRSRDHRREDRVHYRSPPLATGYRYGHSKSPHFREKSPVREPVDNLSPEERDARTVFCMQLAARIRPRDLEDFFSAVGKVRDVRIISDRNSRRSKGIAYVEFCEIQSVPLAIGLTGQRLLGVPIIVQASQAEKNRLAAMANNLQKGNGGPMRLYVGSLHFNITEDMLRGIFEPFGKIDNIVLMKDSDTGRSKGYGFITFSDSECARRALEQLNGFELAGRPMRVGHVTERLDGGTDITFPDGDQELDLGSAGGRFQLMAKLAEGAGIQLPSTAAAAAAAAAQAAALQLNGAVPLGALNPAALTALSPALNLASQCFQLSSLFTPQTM
Chain of UniProt P23443 (P23443 whole entry, looked up): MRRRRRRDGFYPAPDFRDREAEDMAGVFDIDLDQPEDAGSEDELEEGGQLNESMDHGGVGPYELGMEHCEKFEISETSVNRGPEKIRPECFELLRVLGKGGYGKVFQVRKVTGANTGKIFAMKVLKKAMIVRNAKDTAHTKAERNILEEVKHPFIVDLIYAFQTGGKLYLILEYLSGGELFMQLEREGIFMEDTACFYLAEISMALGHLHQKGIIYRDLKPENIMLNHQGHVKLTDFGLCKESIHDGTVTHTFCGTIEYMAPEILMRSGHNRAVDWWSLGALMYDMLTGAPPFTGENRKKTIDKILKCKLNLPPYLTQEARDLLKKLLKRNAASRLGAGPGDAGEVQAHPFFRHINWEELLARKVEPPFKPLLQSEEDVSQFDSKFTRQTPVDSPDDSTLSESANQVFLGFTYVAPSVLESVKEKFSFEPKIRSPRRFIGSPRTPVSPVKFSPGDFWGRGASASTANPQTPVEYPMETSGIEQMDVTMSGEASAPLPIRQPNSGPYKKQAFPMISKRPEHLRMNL
Chain of UniProt Q14644 (Q14644 whole entry, looked up): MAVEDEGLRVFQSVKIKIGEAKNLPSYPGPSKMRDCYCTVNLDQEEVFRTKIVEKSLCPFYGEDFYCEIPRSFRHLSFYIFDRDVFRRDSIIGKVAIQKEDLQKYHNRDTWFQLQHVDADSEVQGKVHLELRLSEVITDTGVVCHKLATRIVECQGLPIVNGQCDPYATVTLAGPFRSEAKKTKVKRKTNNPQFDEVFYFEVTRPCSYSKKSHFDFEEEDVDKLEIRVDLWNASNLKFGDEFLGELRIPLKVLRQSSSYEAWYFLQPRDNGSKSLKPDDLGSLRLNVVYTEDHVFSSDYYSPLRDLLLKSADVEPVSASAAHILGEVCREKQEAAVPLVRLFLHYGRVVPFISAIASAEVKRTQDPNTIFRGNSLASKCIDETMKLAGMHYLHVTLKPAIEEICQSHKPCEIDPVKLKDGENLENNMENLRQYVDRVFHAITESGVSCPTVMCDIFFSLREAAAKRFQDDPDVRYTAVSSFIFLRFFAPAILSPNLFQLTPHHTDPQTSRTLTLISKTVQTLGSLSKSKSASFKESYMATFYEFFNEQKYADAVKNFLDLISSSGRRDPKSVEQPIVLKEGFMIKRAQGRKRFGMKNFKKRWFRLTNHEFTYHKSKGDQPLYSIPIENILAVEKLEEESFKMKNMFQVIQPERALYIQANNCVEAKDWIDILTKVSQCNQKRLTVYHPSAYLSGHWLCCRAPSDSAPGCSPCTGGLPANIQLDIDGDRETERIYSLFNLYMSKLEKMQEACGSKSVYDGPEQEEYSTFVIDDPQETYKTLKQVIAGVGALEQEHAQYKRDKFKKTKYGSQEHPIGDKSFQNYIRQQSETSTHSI
Chain of UniProt P18754 (P18754 whole entry, looked up): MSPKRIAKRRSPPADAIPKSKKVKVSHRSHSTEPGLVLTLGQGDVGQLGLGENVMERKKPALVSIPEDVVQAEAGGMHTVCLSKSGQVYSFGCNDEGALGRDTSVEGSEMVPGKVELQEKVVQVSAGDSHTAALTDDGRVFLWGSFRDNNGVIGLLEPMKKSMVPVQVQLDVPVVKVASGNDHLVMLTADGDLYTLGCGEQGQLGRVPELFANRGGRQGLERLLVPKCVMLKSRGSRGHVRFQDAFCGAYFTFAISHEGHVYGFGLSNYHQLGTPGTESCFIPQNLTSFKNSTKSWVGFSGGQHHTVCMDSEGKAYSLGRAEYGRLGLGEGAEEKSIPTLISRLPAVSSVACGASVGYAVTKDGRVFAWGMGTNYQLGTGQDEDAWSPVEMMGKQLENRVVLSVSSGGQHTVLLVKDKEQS
Chain of UniProt P60059 (P60059 whole entry, looked up): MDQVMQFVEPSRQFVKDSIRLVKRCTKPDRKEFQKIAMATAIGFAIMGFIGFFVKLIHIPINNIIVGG

Target	log2 fold change [1]	log2 fold change [2]	log2 fold change [3]	log2 fold change [4]	log2 fold change [5]
RCOR3 isoform 3 (UniProt Q9P2K3)	-0.044	-0.206	-0.002	-0.01	0.034
RAF1 isoform 2 (UniProt P04049)	0.126	-0.304 (active)	0.024	0.068	-0.015
RAB1B (UniProt Q9H0U4)	0.025	0.186	0.007	-0.039	-0.011
SAMHD1 (UniProt Q9Y3Z3)	-0.012	-0.352 (active)	-0.002	0.032	0.031
RCC1 isoform 2 (UniProt P18754)	0.009	-0.381 (active)	0.034	0.051	-0.014
SATB2 (UniProt Q9UPW6)	0	-0.347 (active)	0.051	-0.024	0.036
RPLP0P6 (UniProt Q8NHW5)	0.009	0.123	0.004	-0.003	0.017
RSU1 (UniProt Q15404)	0.018	0.15	0	0.034	0.003
RAI14 isoform 2 (UniProt Q9P0K7)	0.005	-0.254 (active)	0.022	0.015	-0.003
RPS6KA3 (UniProt P51812)	-0.017	-0.384	0.362	0.181	-0.052
RASA3 (UniProt Q14644)	-0.022	-0.361 (active)	-0.08	-0.015	0.017
RBBP7 isoform 2 (UniProt Q16576)	-0.043	0.03	-0.012	-0.068	0.024
RANBP6 (UniProt O60518)	0.013	-0.345 (active)	0.054	0.041	0.011
SCO1 (UniProt O75880)	0.022	0.149	-0.067	-0.052	0
SCML2 (UniProt Q9UQR0)	-0.099	-0.243 (active)	0.039	0.037	0.007
SEC61G (UniProt P60059)	-0.047	0.005	0.013	0.232	-0.034
RAP1B (UniProt P61224)	0.048	0.078	-0.036	-0.024	-0.012
RDH14 (UniProt Q9HBH5)	-0.072	-0.318 (active)	0.044	0.004	0.026
RPS29 (UniProt P62273)	-0.105	0.145	-0.03	0.205	-0.085
RPL27 (UniProt P61353)	0.014	0.129	0.03	0.013	0.009
RPS6KB1 (UniProt P23443)	-0.049	-0.319 (active)	0.132	-0.017	-0.005
RPS6KA1 (UniProt Q15418)	0.014	-0.157	0.553 (active)	0.123	-0.038
SEH1L isoform 1 (UniProt Q96EE3)	0.056	-0.001	-0.02	-0.008	-0.011
RBM23 isoform 2 (UniProt Q86U06)	0.121	-0.334	-0.019	-0.113	0.037
RAD51C (UniProt O43502)	0.023	-0.386 (active)	-0.003	-0.015	0.065
RPS4X (UniProt P62701)	0.008	0.106	0.028	0.015	0.016
RALGAPB (UniProt Q86X10)	0.004	-0.299 (active)	0.017	-0.017	-0.029
